Potency and affinity values are given separately.
Molecular target: HMG-CoA reductase [Enterococcus faecalis] (UniProt Q9FD70)
Experiment: inhibitors of E. faecalis class II HMGR, confirmation, biochemical, Enterococcus faecalis (AID 1233);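 further: 0% = full reaction carrier wells and 100% = background wells lacking mevalonate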
Conditions: purified E. faecalis HMGR, NADPH absorbance 340 nm kinetics; series mostly up to 100 µM; inhibition: at the top concentration;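 active means a dose-response curve fit returns a half-maximal inhibitory concentration, extrapolated values included; inactive means the fit returns no such concentration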

inhibition, inactive:
Cc1ccc(-c2noc(CSc3nnc(Cc4ccccc4)n3-c3ccc(Cl)cc3)n2)cc1 4.74%, O=C(/C(=C/c1ccc(Cl)cc1)c1nc2ccccc2[nH]1)c1ccccc1 -2.1%, Cc1ccc(C)c(N=Cc2ccc(-c3ccc([N+](=O)[O-])cc3)o2)c1 -5.67%, Cc1ccc(-c2nc3cccnc3s2)cc1NS(=O)(=O)c1ccc2c(c1)CCCC2 0.8%, CCN(CC)S(=O)(=O)c1ccc(C(=O)Nc2c3c(nn2C(C)(C)C)CS(=O)(=O)C3)cc1 -0.5%, Cc1ccccc1Nc1nnc(SCc2nc3ccccc3c(=O)[nH]2)s1 -11.1%, COc1ccc(-c2cc(C(=O)Nc3c(C)nn(Cc4ccc(Cl)cc4)c3C)no2)cc1 0.84%, C=CCOc1c(Br)cc(CNc2nccs2)cc1OC -11.1%, Cc1c(NC(=O)CN2C(=O)c3ccccc3S2(=O)=O)c(=O)n(-c2ccccc2)n1C 1.92%, O=C(COc1ccc2ccc(=O)oc2c1)N1CCN(c2ccccc2)CC1 -2.7%, CCOc1cccc2cc(C(N)=O)c(=NCc3ccccc3)oc12 -4.04%, COc1cccc(-c2nnc3sc(-c4cccs4)nn23)c1 -8.43%, COCCOC(=O)c1c(NC(=O)CN2CCOCC2)sc(C(N)=O)c1C -6.21%, O=C(Nc1ccncc1)c1ccc(C(=O)Nc2ccncc2)cc1 -3.46%, O=C(NN1S(=O)(=O)c2ccccc2S1(=O)=O)c1ccc(Br)cc1 -12.5%, COc1cc(-c2nnc(SC/C=C/c3ccccc3)n2N)cc(OC)c1OC -0.99%, COC(=O)C1C(c2ccc(N(C)C)cc2)C(C(=O)OC)S(=O)(=O)CS1(=O)=O (configuration not stated) -1.62%

Reference: PubChem BioAssay AID1233 (SRMLSC, 2008)
